For some assays here: Results with a measured potency or affinity are listed apart.
How the values were obtained:
Design in all cases: scale not given: direction of the effect not stated beside the values
[1] = biological target: Protein translocase subunit SecA (Escherichia coli (strain K12)) (UniProt P10408); experiment: Assay to Identify E. coli SecA ATPase Inhibitors; assay type: functional; conditions: 30 µM
[2] = biological target: T1, Ubiquitin-activating enzyme e1, putative (Leishmania donovani (strain BPK282A1)) (UniProt E9BSI1); experiment: Leishmania donovani Ubiquitin Activating Enzyme (LdE1); assay type: functional; conditions: 30 µM
T1 sequence (whole entry): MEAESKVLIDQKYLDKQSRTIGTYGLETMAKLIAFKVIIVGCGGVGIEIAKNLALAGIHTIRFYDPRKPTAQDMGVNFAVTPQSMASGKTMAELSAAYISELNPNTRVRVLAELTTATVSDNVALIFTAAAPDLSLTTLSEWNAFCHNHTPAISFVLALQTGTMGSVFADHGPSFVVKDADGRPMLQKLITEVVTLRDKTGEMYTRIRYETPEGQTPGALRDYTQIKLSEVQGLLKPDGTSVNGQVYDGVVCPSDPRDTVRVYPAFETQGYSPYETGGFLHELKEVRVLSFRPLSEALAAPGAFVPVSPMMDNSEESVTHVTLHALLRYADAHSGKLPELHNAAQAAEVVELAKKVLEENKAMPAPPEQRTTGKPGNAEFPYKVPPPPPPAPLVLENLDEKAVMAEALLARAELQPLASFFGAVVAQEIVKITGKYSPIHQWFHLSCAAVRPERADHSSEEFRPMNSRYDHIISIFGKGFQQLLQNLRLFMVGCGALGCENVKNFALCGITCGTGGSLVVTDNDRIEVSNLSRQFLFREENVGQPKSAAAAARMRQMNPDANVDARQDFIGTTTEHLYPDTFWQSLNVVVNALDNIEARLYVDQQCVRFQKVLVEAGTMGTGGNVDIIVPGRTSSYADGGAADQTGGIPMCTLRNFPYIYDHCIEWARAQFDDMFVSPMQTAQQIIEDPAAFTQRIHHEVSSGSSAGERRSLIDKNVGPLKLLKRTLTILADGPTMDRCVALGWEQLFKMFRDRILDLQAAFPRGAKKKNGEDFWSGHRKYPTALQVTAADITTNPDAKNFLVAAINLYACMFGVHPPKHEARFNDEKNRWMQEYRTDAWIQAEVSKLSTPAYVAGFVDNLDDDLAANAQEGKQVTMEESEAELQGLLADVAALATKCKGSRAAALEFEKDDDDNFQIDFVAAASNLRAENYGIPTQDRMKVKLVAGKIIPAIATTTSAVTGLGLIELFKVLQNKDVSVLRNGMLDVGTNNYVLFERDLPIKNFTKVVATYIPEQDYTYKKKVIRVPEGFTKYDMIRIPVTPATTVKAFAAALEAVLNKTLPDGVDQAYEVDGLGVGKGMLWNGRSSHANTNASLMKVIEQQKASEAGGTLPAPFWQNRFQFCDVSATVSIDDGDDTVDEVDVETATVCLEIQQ

[3] = biological target: Sialic acid-binding Ig-like lectin 9 (Homo sapiens) (UniProt Q9Y336); experiment: Hs-Siglec9 ALPHAscreen SOP 20170721; conditions: 10 µM
Trypanosoma cruzi = experiment: Trypanosoma cruzi phosphomannomutase and mannose-1-phosphate guanylyltransferase assay; assay type: functional; conditions: 10 µM
[4] = biological target: T2, Arginase-2, mitochondrial (Homo sapiens) (UniProt P78540); experiment: in vitro enzyme assay to detect the production of urea directly proportional to the activity of Arginase II; assay type: functional; conditions: 33.3 µM; note: in the data most compounds retested in dose-response had high values
T2 sequence (whole entry): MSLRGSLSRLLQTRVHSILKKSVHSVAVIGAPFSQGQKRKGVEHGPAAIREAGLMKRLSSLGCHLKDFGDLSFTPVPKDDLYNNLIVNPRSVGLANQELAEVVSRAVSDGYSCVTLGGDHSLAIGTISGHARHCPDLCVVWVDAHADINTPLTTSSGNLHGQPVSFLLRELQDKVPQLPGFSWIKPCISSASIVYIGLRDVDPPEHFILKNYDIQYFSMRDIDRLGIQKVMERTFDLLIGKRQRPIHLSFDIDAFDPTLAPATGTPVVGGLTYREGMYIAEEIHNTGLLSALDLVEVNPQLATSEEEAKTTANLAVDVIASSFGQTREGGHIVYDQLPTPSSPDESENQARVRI

[5] = biological target: T3, Proteasome subunit beta (Trypanosoma cruzi) (UniProt O96673); experiment: Trypanosoma cruzi proteasome chymotrypsin-like activity (TcProtChymo) assay.; note: in the data most compounds retested in dose-response had high values; assay type: functional; conditions: 9.37 µM
T3 sequence (whole entry): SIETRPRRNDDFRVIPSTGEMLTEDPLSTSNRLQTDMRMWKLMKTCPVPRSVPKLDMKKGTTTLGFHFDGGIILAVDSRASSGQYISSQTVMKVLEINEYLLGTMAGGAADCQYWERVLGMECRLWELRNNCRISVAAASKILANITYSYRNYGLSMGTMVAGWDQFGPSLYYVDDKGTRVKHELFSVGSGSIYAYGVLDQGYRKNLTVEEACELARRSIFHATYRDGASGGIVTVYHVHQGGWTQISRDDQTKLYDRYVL

Homo sapiens = organism: Homo sapiens; experiment: To identify inhibition of the IFN signalling (Jak-Stat) pathway via expression of an eGFP reporter gene under the control of an IFN-stimulated response element (ISRE) containing MxA promoter.; assay type: functional; conditions: 30 µM
[6] = biological target: T4, Tyrosyl-tRNA synthetase, putative (Trypanosoma cruzi (strain CL Brener)) (UniProt Q4DSP6); experiment: Trypanosoma cruzi tyrosyl tRNA synthetase (TcYRS) _High Tyrosine SOP; assay type: functional; conditions: 30 µM; note: in the data most compounds retested in dose-response had high values
T4 sequence (whole entry): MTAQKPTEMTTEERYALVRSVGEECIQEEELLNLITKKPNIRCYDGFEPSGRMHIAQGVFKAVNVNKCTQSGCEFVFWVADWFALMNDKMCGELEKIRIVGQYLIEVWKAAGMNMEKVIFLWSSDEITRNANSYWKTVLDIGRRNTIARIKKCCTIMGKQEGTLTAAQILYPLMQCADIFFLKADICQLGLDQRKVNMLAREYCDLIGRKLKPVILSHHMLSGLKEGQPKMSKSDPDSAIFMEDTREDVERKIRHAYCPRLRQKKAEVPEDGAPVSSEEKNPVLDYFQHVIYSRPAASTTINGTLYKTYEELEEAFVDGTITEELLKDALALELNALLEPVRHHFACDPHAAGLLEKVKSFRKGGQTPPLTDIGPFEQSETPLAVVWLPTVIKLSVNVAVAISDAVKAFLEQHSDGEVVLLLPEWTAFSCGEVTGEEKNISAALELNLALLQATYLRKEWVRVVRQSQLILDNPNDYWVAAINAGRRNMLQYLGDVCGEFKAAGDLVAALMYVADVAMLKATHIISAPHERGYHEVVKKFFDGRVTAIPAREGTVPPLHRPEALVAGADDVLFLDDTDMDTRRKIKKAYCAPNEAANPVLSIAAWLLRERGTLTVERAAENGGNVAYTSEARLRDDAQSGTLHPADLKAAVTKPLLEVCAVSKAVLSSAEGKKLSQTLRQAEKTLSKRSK

[7] = biological target: T4, Tyrosyl-tRNA synthetase, putative (Trypanosoma cruzi (strain CL Brener)); experiment: Trypanosoma cruzi tyrosyl tRNA synthetase (TcYRS) SOP; assay type: functional; conditions: 30 µM
[8] = biological target: Chromo domain-containing protein 1 (Saccharomyces cerevisiae (strain ATCC 204508 / S288c) (Baker's yeast)) (UniProt P32657); experiment: ScCHD-1 Enzyme Inhibition Assay; assay type: functional; conditions: 30 µM; note: in the data most compounds retested in dose-response had high values
Sequence of Chromo domain-containing protein 1 (Saccharomyces cerevisiae (strain ATCC 204508 / S288c) (Baker's yeast)) (P32657 whole entry, the tested form may be a part): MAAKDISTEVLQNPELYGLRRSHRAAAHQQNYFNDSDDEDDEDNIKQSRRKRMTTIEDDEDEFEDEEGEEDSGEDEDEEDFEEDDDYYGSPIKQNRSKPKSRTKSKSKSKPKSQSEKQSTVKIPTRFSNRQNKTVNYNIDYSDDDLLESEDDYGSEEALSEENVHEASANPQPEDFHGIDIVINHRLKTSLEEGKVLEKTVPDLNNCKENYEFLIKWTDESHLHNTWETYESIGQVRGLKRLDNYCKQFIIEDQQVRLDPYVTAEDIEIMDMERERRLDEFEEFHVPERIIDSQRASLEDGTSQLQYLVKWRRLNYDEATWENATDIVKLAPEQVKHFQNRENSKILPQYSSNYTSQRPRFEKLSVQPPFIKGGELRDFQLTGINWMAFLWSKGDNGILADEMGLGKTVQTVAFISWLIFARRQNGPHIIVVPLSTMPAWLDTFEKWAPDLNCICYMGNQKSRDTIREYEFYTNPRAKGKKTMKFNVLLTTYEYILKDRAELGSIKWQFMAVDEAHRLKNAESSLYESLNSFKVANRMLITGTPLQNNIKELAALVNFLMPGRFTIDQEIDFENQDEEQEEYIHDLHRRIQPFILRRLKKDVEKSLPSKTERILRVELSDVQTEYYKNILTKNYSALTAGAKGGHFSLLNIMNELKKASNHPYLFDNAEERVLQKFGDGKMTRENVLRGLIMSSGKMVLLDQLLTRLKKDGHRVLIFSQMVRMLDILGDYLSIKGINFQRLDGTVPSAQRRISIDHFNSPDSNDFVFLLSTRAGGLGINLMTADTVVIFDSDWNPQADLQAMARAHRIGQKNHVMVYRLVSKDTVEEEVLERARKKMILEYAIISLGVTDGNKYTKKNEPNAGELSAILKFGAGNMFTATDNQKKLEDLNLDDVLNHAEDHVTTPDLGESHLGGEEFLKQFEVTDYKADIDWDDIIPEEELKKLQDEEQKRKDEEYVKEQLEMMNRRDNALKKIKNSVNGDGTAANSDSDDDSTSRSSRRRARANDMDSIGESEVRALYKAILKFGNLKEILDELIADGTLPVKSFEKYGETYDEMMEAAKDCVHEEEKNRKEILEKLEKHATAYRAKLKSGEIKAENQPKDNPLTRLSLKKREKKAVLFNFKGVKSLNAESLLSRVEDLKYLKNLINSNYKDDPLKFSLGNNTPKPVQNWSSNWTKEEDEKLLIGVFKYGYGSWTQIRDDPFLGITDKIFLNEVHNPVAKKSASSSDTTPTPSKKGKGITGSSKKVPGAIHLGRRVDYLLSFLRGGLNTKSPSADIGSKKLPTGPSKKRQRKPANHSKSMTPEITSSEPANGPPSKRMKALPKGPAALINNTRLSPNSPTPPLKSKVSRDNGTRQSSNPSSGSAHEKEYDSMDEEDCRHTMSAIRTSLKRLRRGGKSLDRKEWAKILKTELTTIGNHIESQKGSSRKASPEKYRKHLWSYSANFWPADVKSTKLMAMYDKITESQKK

Sequence of Sialic acid-binding Ig-like lectin 9 (Homo sapiens) (Q9Y336 whole entry): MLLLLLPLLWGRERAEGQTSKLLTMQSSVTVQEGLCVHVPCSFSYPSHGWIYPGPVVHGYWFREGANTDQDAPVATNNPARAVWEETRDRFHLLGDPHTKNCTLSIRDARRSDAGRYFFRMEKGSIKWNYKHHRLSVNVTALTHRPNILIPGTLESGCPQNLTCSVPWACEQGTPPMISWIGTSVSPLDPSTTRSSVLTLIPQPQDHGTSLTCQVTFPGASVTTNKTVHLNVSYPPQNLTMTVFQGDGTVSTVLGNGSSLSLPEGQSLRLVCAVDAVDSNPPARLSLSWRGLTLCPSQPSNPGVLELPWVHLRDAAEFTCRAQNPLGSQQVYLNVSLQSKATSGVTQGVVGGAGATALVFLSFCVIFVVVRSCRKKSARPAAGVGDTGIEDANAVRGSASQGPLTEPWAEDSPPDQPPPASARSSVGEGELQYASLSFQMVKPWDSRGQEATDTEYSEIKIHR
Sequence of Protein translocase subunit SecA (Escherichia coli (strain K12)) (P10408 whole entry): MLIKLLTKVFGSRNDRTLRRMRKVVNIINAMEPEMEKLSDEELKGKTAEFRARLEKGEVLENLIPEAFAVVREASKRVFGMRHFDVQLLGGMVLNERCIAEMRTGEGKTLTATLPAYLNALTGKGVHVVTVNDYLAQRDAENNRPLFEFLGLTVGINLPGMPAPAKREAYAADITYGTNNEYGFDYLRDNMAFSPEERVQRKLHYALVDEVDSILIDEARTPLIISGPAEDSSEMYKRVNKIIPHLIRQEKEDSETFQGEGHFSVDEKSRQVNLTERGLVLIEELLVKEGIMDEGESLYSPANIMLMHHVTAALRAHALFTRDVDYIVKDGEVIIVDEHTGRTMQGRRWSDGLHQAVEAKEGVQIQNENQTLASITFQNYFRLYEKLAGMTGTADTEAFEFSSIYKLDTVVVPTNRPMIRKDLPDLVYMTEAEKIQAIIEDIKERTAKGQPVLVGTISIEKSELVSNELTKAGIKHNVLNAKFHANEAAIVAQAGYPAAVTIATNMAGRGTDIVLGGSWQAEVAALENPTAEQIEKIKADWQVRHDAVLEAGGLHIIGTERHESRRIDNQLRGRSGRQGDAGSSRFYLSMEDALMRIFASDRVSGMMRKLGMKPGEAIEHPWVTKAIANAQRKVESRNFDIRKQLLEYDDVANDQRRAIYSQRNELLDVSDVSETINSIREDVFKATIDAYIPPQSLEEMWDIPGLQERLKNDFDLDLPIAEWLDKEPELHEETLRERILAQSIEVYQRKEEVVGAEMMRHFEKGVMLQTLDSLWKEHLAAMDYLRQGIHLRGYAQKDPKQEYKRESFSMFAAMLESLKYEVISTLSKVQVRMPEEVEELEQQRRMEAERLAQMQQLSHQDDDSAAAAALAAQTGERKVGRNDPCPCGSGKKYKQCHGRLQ

| SMILES | Percent Effect [1] [%] | Percent Effect [2] [%] | Percent Effect [3] [%] | Percent Effect (Trypanosoma cruzi) [%] | Percent Effect [4] [%] | Percent Effect [5] [%] | Percent Effect (Homo sapiens) [%] | Percent Effect [6] [%] | Percent Effect [7] [%] | Percent Effect [8] [%] |
| --- | --- | --- | --- | --- | --- | --- | --- | --- | --- | --- |
| CC(=O)N1CCC2(CCN(C(=O)c3ccc(C)c(C(F)(F)F)c3)CC2)C1 | -3.18 | 14.3 | 1.63 | -7.69 | 7.29 | 19.5 | 17.8 | 7.89 | 0 | -3.98 |
| COCCc1noc(CN2CCCC2Cn2cc(C)cn2)n1 (stereo not given) | -1.35 | 8 | 1.3 | 3.21 | -7.98 | 3.31 | -1.19 | 0.526 | 7.69 | -7.63 |
| CCc1cc(C(=O)N2CCC(Nc3ccc(C)nn3)CC2)sc1C | -4.07 | 10.7 | -0.268 | 3.61 | -4.88 | 2.8 | 4.58 | 5.79 | 7.69 | -9.15 |
| Cc1cnc(CN(C)C2CCN(Cc3ccccc3C#N)C2)o1 (stereo not given) | 0.623 | 13.3 | -5.38 | -5.82 | 3.1 | 18.4 | 2.92 | 3.68 | 7.69 | -11.8 |
| CS(=O)(=O)NCC1CCCN(C(=O)c2ccc(Cl)o2)C1 (stereo not given) | 1.32 | 7.79 | -4.36 | -0.746 | 7.58 | 14.6 | -11.3 | 4.9 | 18.8 | -10 |
| O=C1CN(Cc2ccc(-c3ccccc3C(=O)O)cc2)CCN1 | 1.19 | 12 | -5.14 | -4.73 | -1.33 | 14.1 | 27.5 | 1.06 | 0 | -24.4 |
| Cc1cc(C)n(CC2CCCCN2C(=O)c2cnn(C)c2)n1 (stereo not given) | -5.83 | 8 | 1.34 | -5.22 | -2.22 | 6.02 | 5.12 | -0.526 | 2.56 | -0.708 |
| CCc1n[nH]c(C2CN(C(=O)c3nc(C)n4ccccc34)CCO2)n1 (stereo not given) | -2.26 | 13 | 11.1 | -1.49 | 10 | 9.82 | -10.3 | 4.9 | 16.5 | -11 |
| COCCN1CCCC12CCN(C(=O)CC1CCCC1)CC2 | -1.94 | -3.9 | 0.315 | 2.44 | 0 | -0.0858 | 16.7 | 5.8 | 12.5 | -2.58 |
| CNC(=O)C1CCC(NC(=O)N(C)Cc2c(C)noc2C)CC1 (stereo not given) | -5.49 | 10.3 | -15.1 | 11 | -3.28 | 1.96 | 2.07 | 6.22 | 18.1 | 96.3 |
| Cc1ccc(OC2(C(=O)O)CCN(C(=O)c3nc(C)oc3C)CC2)cn1 | -6.7 | 0 | -0.0712 | 4.17 | 1.05 | -1.2 | -9.04 | 2.66 | 4.88 | 1.11 |
| Cc1cc(C2CCCN2Cc2ccn(C)c(=O)c2)no1 (stereo not given) | -3.32 | -10.3 | 3.98 | 9.11 | 1.64 | 8.45 | 4.2 | 3.35 | 8.43 | -0.427 |
| COc1ccccc1OCC(=O)NS(=O)(=O)c1ccc(C)s1 | -1.64 | 5.2 | 0.674 | -0.746 | 7.58 | 6.49 | 5.05 | 0.98 | 16.5 | -3.45 |
| Cc1noc(C2CCN(Cc3cc(=O)n(C)c(=O)n3C)CC2)n1 | -4.76 | 16 | 3.89 | 0.602 | 0 | 13.2 | 15.2 | 3.68 | 12.8 | -9.16 |
| O=C(C1CCOC1)N1CC[C@@H](O)[C@@H]1Cc1ccccc1 (stereo not given in full) | -4.39 | -14.3 | -3.29 | -10.1 | 3.2 | 6.09 | -3.1 | -28 | -60 | -3.36 |
| CC(=O)N1CCC2(CCN(C(=O)c3ccc(Cl)c(C(F)(F)F)c3)CC2)C1 | -7.31 | 6.49 | 5.74 | 0.292 | -0.405 | 7.5 | -12.1 | 6.84 | 7.69 | 3.63 |
| Cc1cc(CN2CCCC2Cn2cncn2)no1 (stereo not given) | -4.42 | 17.9 | -10.5 | 11.9 | -2.05 | 17 | 0.869 | 3.35 | 20.5 | -10.5 |
| Cc1cn2c(n1)CCC(NC(=O)c1cc(Br)cn1C)C2 (stereo not given) | -8.37 | 0 | 0.858 | -3.41 | -1.33 | 8.23 | 12.4 | -1.58 | 0 | -4.6 |
| Cc1ccc(N2CCC3(CCN(C(N)=O)CC3)CC2)nn1 | -4.59 | 1.3 | -5.12 | -8.47 | 3.64 | 13.5 | 5.72 | 1.58 | 0 | -0.155 |
| CN1CC(c2ccccc2)CC12CCN(C(=O)c1ccc(F)cc1)CC2 (stereo not given) | -9.69 | 0 | 9.54 | -2.04 | 2.45 | 6.34 | 16.1 | 0.532 | 2.44 | -1.53 |
| O=C(NCC1CC1)[C@H]1C[C@H]2OCC[C@H]2N(Cc2ccsc2)C1 | -6.05 | -3.9 | -0.139 | -1.85 | -6.07 | 2.38 | -7.12 | -2.63 | 0 | -0.205 |
| Cn1c(C2CC2)nc2c1CCN(CCS(=O)(=O)c1ccccc1)C2 | -3.66 | -5.33 | 1.61 | 5.22 | 0 | -2.46 | 3.62 | 0.526 | 0 | -4.67 |
| Cn1cnc2c1CCN(CCCc1ccccc1)C2 | -5.94 | 2.67 | 4.07 | 5.62 | -3.55 | 4.16 | 23.4 | 7.89 | 12.8 | -10.6 |

Reference: ChEMBL document CHEMBL3988442, “University of Dundee, Small-Polar-MMV Screening Library” (2021)
